High-throughput results from PubChem.
This is one part of a sample in which hits are shown more often than they occur.
AMA1-RON2 inh: qHTS for Inhibitors of AMA1-RON; Towards Development of Antimalarial Drug Lead: Primary Screen; 0.2% of 360,000 active; Plasmodium falciparum AMA1 (3D7) - RON2 peptide interaction; Potency, µM (top dose mostly 58.2 µM), for the others: at the top dose activity change, negative = inhibition, most hits filed as inhibitors; AlphaScreen AMA1-biotinylated RON2 peptide binding; active = well fitted inhibition curve with a large enough effect; inconclusive = small, poorly fitted or top-dose-only effect; inactive = no such curve, though single readings can be large or run the other way;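 also: potency is read from the fitted curve at half-maximal effect; 0% = vehicle wells and -100% = peptide control; nearly all actives have a fitted effect of over 45% in size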
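AMA1 (3D7) with his tag at 25 nM final met compounds first, then biotinylated RON2 peptide at 25 nM; detection used donor plus acceptor beads, 10 µg/mL apiece, read by AlphaScreen after 30 min at room temperature.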
LASV entry inh: qHTS for Inhibitors of binding or entry into cells for Lassa Virus; Lassa virus pseudotype entry inhibition, cell reporter; Potency, µM (titrated, usually from 37.9 µM), without a hit: at the highest dose activity change, negative = inhibition, usual class: inhibitors; 1.2% of 300,000 active; calls by dose curve; tested in HEK293 cells; also: potency is read from the fitted curve at half-maximal effect; % is scaled to controls: 0 for no effect and ±100 for the full control effect; nearly all actives have a fitted effect of over 50% in size
MARV entry inh: qHTS for inhibitors of binding or entry into cells for Marburg Virus; Marburg virus pseudotyped entry inhibition, cell reporter; Potency, µM (doses to about 37.8 µM), without a hit: at the highest dose activity change, negative = inhibition, usual class: inhibitors; 1.8% of 300,000 active; calls by dose curve; tested in HEK293 cells; also: potency is read from the fitted curve at half-maximal effect; % is scaled to controls: 0 for no effect and ±100 for the full control effect
CHX counter: Cycloheximide Counterscreen for Small Molecule Inhibitors of Shiga Toxin; cell reporter, cycloheximide protein synthesis inhibition counterscreen; max response, %; 12% of 300,000 active; in the data active = max response mostly above about 13%, no sharp cut-off; inactive = mostly below about 14%; also: read at 38.3 µM for the half of the compounds with a filed dose; 0% is about no effect
Shiga inhibitor: A qHTS for Small Molecule Inhibitors of Shiga Toxin; Vero cells, Shiga toxin protein synthesis inhibition reporter; inhibition, % at 38.7 µM; 9.2% of 290,000 active; AID 2315, 2010; in the data active = inhibition mostly above about 28%, no sharp cut-off; inactive = mostly below about 43%; also: 0% is about no effect
The depositor's hits bear a star; ? = inconclusive; . = not tested or not shown; + = active, no number; [ ] = another dose, or the depositor's remark.

SMILES	AMA1-RON2 inh	LASV entry inh	MARV entry inh	CHX counter	Shiga inhibitor
Cc1nn(C(C)C)c(C)c1CN1CCC(C(=O)Nc2cccc(-c3cccc(F)c3)c2)CC1	-12.4%	.	.	-4.2	-27.9
C/C(=N\NC(=O)c1ccc(Br)cc1)c1ccccc1	55.6%	?	?	54.6*	112.9*
O=[N+]([O-])/C=C/c1cc2ccccc2[nH]1	-13.8%	.	.	-6.4	-12.1
CC(C)CC(C(=O)NC(C)(C)C)N(CC1CCCO1)C(=O)c1snc(C(N)=O)c1N (stereo not given)	-7.7%	21.7%	?	-1.2	11.5
O=C(NCC1CCCO1)c1ccccc1NS(=O)(=O)c1ccc(Br)s1 (stereo not given)	6.4%	-5.5%	13.4%[46.1 µM]	.	.
COc1cc(N=CC2=C(O)c3ccccc3C2=O)cc(OC)c1	-10.9%	21.4%	?	20.0*	63.9*
Cc1ccccc1OCC(=O)OCc1cc(=O)n2nc(C3CCCCC3)sc2n1	.	8.4%[46.1 µM]	.	.	.
CC(C)=CCCC(C)=CCON=C1C[C@@H](O)[C@@H](O)[C@@H]2[C@H]3C(=O)N(Cc4ccccc4)C(=O)[C@@H]3CC[C@@H]12	.	.	3.0%[14.2 µM]	.	.
O=C(Nc1ccncc1)Nc1ccc(Br)cc1Cl	-1.4%	4.4%[46.1 µM]	?	12.2	-2.6
Cc1cccnc1NC1CCCCC1	-6.2%	4.5%	23.6%	8.1	5.2
CCc1nc(Nc2ccc(O)cc2)c2oc3ccccc3c2n1	-19.6%	?	?	10.0	33.9
c1ccc(CSC2=NNC(c3ccccn3)S2)cc1 (stereo not given)	-17.8%	?	?	33.2*	31.8
CSc1ccccc1C(=O)Nc1nc2ccccc2[nH]1	31.7%	?	?	39.2*	73.5*
Cc1nc2ccc(NC(=O)c3cccs3)cc2s1	-4.2%	4.7%[46.1 µM]	12.8%[46.1 µM]	45.2*	98.1*
CCC(CC)C(=O)Nc1cccc(C(=O)Nc2ccc(S(N)(=O)=O)cc2)c1	42.9%	-25.1%[46.1 µM]	6.3%[46.1 µM]	-4.5	-5.9
COc1ccccc1C(=O)Nc1ccc(C(=O)O)cc1	1.8%	1.9%	11.4%	-2.8	-6.5
CCNC(=O)CSc1nc(-c2ccc(F)cc2)cs1	20.4%	14.4%	5.8%	31.5*	101.5*
Nc1cc(-c2nc3ncccc3o2)ccc1Cl	-3.8%	25.0%	-4.5%	59.0*	60.3*
CCOC(=O)[C@]12CCC=C1N(CCC1=CCCCC1)C(=O)[C@H](CC(=O)N1CCOCC1)C2	-1.6%	.	.	.	.
CN1CCc2nc(SCC(=O)Nc3cccc(F)c3)c(C#N)c(-c3cccs3)c2C1	-14.4%	4.1%	-23.3%	36.7	52.8*
CN(Cc1ccccc1)c1cc2c(c3c1ccn3C)C1CCC2C1 (stereo not given)	15.8µM*	-15.7%[46.1 µM]	.	.	.
Cn1c(=O)c2c(ncn2C[C@@H](O)CO)n(C)c1=O	.	.	-10.5%	.	.
O=C1c2ccccc2C(=O)N1CCc1csc(-c2ccccc2)n1	12.8%	-26.6%	-21.6%	18.2*	35.8*
CCc1ccc(NC(=S)/N=C(\N)Nc2nc(C)c3cc(CC)ccc3n2)cc1	13.8%	?	?	8.7	-2.9
COCCCNc1ncnc2c1cnn2-c1ccc(C)cc1C	-1.7%	4.4%	-0.5%	11.1	10.5
SMILES	AMA1-RON2 inh	LASV entry inh	MARV entry inh	CHX counter	Shiga inhibitor
O=[N+]([O-])c1cccc(-c2cc(-c3cc(Br)ccc3O)[nH]n2)c1	129.2%	?	?	24.5*	86.2*
CCCCCCCc1cc2ccccc2c2c(C(C)=O)c(-c3ccccc3)c(C(=O)OC)n12	.	?	-16.1%[14.2 µM]	.	.
CNCCC=C1c2ccccc2CCc2ccccc21	-2.4%	20.6µM*	7.08µM*	-3.4	-2.6
CCCN1CCN(C(=O)c2cc3c(s2)-c2ccccc2OC3)CC1	15.6%	.	.	26.1*	31.5*
COc1ccc(NC(=O)c2ccc3[nH]c(C)c(C)c3c2)cc1	-3.7%	.	.	38.7*	47.8*
Cc1cccc(C(=O)Nc2cc(OCc3cccc(F)c3)c(Cl)cc2Cl)c1	1.9%	-0.2%	23.8%	15.8*	32.5
COc1ccc(S(=O)(=O)Nc2ccc(F)cc2)cc1N(C)S(=O)(=O)c1ccc(Cl)cc1	7.8%	?	20.6µM*	5.4	10.2
O=C(O)c1ccc(NC(=O)c2ccccc2Br)c(NC(=O)c2ccccc2Br)c1	5.7%	.	.	-3.3	-13.1
O=C(Nc1ccc2c(c1)oc1ccccc12)C1CC1	3.6%	12.4%	?	46.3*	95.3*
Cc1ccc2nc(-c3ccc(C)c(NC(=O)CSc4ccc(Cl)cc4)c3)oc2c1	.	-1.5%[46.1 µM]	?	.	.
CC1(C)CC(=O)c2cc(NC(=O)c3ccccc3)c(=O)oc2C1	13.0%	?	14.4%	27.0*	54.8*
Cn1cccc1C1CCCN1CC(=O)Nc1ccc(C(N)=O)cc1 (stereo not given)	29.2%	.	.	.	.
N#Cc1c(C(F)(F)F)cc(-c2cccc(Cl)c2)[nH]c1=O	15.1%	6.1%	-28.4%[46.1 µM]	5.3	-8.3
CC1=C(C(=O)Nc2ccccc2)C(c2ccc(C(=O)O)cc2)n2nc(SCC(=O)c3ccc(C)cc3)nc2N1 (stereo not given)	.	1.5%[46.1 µM]	.	.	.
CCC(=O)Nc1ccc(C(=O)c2ccccc2)cc1	-5.8%	12.4%	24.4%	20.1*	34.7
Cc1ccc(-n2nnnc2SCn2nnc3ccccc3c2=O)cc1	-2.9%	-8.4%	-14.3%	62.2*	94.8*
Cc1ccc2nc(CCc3ccc(N)cc3)[nH]c2c1	3.1%	-1.1%	-18.7%	49.9*	.
CCC(C)NC(=O)Cn1c(=O)ccc2cc(S(=O)(=O)N3CCCC3)ccc21 (stereo not given)	.	-5.3%[46.1 µM]	.	.	.
CC(C)c1ccc(NC(=O)C(c2ccccc2)N(C)C(=O)CCc2c[nH]c3ccccc23)cc1 (stereo not given)	-22.2%	.	.	.	.
COC(=O)[C@H](COC(C)(C)C)NC(=O)O[C@@H]1C(=O)c2ccc(OC)cc2O[C@H]1c1cccc(C(F)(F)F)c1	.	.	-0.9%[14.2 µM]	.	.
Cc1ccc(N=c2ssnc2Cl)cc1	32.5%	?	-23.6%	26.4*	32.8
Cc1cc(-c2nnc(CCC(=O)NC(C)c3cccc4ccccc34)o2)no1 (stereo not given)	3.1%	.	.	6.5	15.2
COc1ccc(NC(=O)Nc2c[nH]c(=O)[nH]c2=O)c(OC)c1	.	6.4%[46.1 µM]	.	.	.
Cc1cc(N2CCN(C)CC2)nc2ccc(NC(=S)NCCCN3CCc4ccccc4C3)cc12	-15.1%	?	3.98µM*	-8.2	-10.5
Cc1cc[n+](CC(=O)c2cc3ccccc3oc2=O)cc1	18.4%	-1.5%	9.0%	60.4*	+
SMILES	AMA1-RON2 inh	LASV entry inh	MARV entry inh	CHX counter	Shiga inhibitor
Cc1cccc(C)c1NC(=O)c1cccc(COc2cc(Cl)ccc2Cl)c1	-0.6%	2.9%	5.5%	28.7*	62.1*
COc1cccc(NC(=S)/C(=C(\[O-])c2ccc([N+](=O)[O-])cc2)[n+]2ccccc2)c1	9.6%	.	.	23.8*	65.8*
COC(=O)c1cc2c(cc1NC(=O)c1cnn(-c3ccc(C)cc3)c1-n1cccc1)OCO2	.	-4.3%[46.1 µM]	.	.	.
CC(=O)N1CCN(c2ccc(NC(=O)c3ccc(Br)o3)cc2Cl)CC1	5.5%	.	.	27.6*	27.2
O=C(Nc1nc2ccccc2[nH]1)C1CCCO1 (stereo not given)	-5.2%	8.8%	6.4%	22.9*	40.5
CN(C(=O)c1ccco1)c1nc(-c2ccccc2)cs1	0.0%	.	.	38.4*	35.9*
CCn1c(COC(=O)CNC(=O)c2ccccc2F)nc2cc(S(=O)(=O)N(C)C)ccc21	2.7%	-0.4%	11.7%	.	.
COC(=O)c1ccc(CSc2nnc(-c3c[nH]c4ccccc34)n2C)o1	-10.3%	.	.	5.7	-9.4
COc1ccc(-c2noc(-c3ccc(NCc4ccc(C)cc4)c([N+](=O)[O-])c3)n2)cc1OC	.	-1.0%[46.1 µM]	-16.4%[46.1 µM]	.	.
